Results as given in PubChem BioAssay (NCATS).
Records with an inconclusive call do not appear. Calls of active or inactive are those of the source. The call rests on the fitted dose curve; in most records, active means well fitted inhibition curve with a large enough effect; inconclusive means small, poorly fitted or top-dose-only effect; inactive means no such curve, though single readings can be large or run the other way.

test: qHTS Screen of the MIPE 4.0 Collection Against Ewings Sarcoma (RDES) (AID 1259252); details: RD-ES Ewing sarcoma viability, CellTiter-Glo, 48 h; series mostly up to 45.8 µM; viability (percent of control): at the top concentration; further: nearly all actives have a fitted effect of over 35% in size;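 on viability (percent of control): 100% = DMSO-treated cells and 0% = medium-only wells without cells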
How it was run: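 Here, cells in 5% FBS RPMI were exposed for two days (48 h) to compound dilutions added four hours after plating. ATP-based CellTiter-Glo luminescence measured viability, normalized to vehicle and no-cell blanks.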
Potency means the concentration at half of the fitted maximal effect.

| SMILES | Potency | viability (percent of control) |
| --- | --- | --- |
| COc1cc2ncnc(Nc3ccc(F)c(Cl)c3)c2cc1NC(=O)C=CCN1CCCCC1 | 16.6 µM (active) | – |
| Nc1cc(C(F)(F)F)c(-c2cc(N3CCOCC3)nc(N3CCOCC3)n2)cn1 | 0.372 µM (active) | – |
| C[C@]1(CO)CN(c2cc(C(=O)Nc3ccc4c(c3)-c3c(c(C(N)=O)nn3-c3ccc(F)cc3)CC4)c(Cl)cn2)C[C@@]1(C)CO | 14.8 µM (active) | – |
| CCS(=O)(=O)c1cccc(-c2cc(C(=O)NC3CCN(C)CC3)c(C)c3[nH]c4ncc(C)cc4c23)c1 | 0.743 µM (active) | – |
| Nc1ccc(C(=O)c2cc3c(ccc4ccccc43)[nH]2)cc1 | 2.64 µM (active) | – |
| CCn1cc(-c2ccnc3[nH]c(-c4cccc(CN(C)C)c4)cc23)c(-c2ccc(NC(=O)N(C)C)cc2)n1 | 7.43 µM (active) | – |
| Cn1c(=O)n(-c2ccc(C(C)(C)C#N)cc2)c2c3cc(-c4cnc5ccccc5c4)ccc3ncc21 | 0.0469 µM (active) | – |
| CN1CCC(CNc2ccc3ncc(-c4cccc(OC(F)(F)F)c4)n3n2)CC1 | 16.6 µM (active) | – |
| Cc1cc(Nc2cc(N3CCN(C)CC3)nc(Sc3ccc(NC(=O)C4CC4)cc3)n2)n[nH]1 | 3.72 µM (active) | – |
| CNC(=O)c1ccc(N2C(=S)N(c3cnc(C#N)c(C(F)(F)F)c3)C(=O)C23CCC3)cc1F | 1.18 µM (active) | – |
| CC(C)c1noc(N2CCC(COc3ccc(-c4ccc(S(C)(=O)=O)cc4)nc3)CC2)n1 | – | 111% (inactive) |
| C[C@]12CC[C@H](O)CC1=CCC1C2CC[C@]2(C)C(n3cnc4ccccc43)=CCC12 (stereo partly specified) | – | 98.3% (inactive) |
| Cn1cc(-c2ccncc2)c(-c2ccc(OCc3ccc4ccccc4n3)cc2)n1 | 16.6 µM (active) | – |
| O=C(O)C1(Cc2cccc(Nc3nccs3)n2)CCC(Oc2cccc(Cl)c2F)CC1 (stereo unspecified) | 4.69 µM (active) | – |
| COC(=O)C[C@](O)(CCCC(C)(C)O)C(=O)O[C@@H]1C(OC)=C[C@]23CCCN2CCc2cc4c(cc2[C@H]13)OCO4 | – | 114% (inactive) |
| CCOc1cc2ncc(C#N)c(Nc3ccc(F)c(Cl)c3)c2cc1NC(=O)C=CCN(C)C | 0.105 µM (active) | – |
| O=C(Nc1cn[nH]c1-c1nc2ccc(CN3CCOCC3)cc2[nH]1)NC1CC1 | 3.72 µM (active) | – |
| CC(C)(C)c1cnc(CSc2cnc(NC(=O)C3CCNCC3)s2)o1 | 0.132 µM (active) | – |
| CC(=O)SC[C@@H](C)C(=O)N1CCC[C@H]1C(=O)N[C@@H](Cc1ccccc1)C(=O)O | – | 111% (inactive) |
| COc1cccc2c(NCc3ccccc3)nc(-n3c(N)nc4ccccc43)nc12 | 8.33 µM (active) | – |
| CCN1CCN(Cc2ccc(-c3cc4c(N[C@H](C)c5ccccc5)ncnc4[nH]3)cc2)CC1 | – | 29.9% (inactive) |
| CCC[C@H](NC(=O)C(C#N)=Cc1cccc(Br)n1)c1ccccc1 | 7.43 µM (active) | – |
| O=C(C=Cc1c(C(=O)O)[nH]c2cc(Cl)cc(Cl)c12)Nc1ccccc1 | – | 100% (inactive) |
| COc1ccc(OC)c(-c2nnc3ccc(-c4ccc(OC)c(O[C@@H]5CCOC5)c4)nn23)c1 | 16.6 µM (active) | – |
| COC(=O)Nc1nc2ccc(C(=O)c3ccc(F)cc3)cc2[nH]1 | 0.743 µM (active) | – |
| Cc1ccc(NC(=O)C2(c3ccc4c(c3)OC(F)(F)O4)CC2)nc1-c1cccc(C(=O)O)c1 | 0.0526 µM (active) | – |
